Data taken from PubChem BioAssay (EPA / NIEHS).
The source made the active and inactive calls. How the source made its calls: active means hit-call score of the fitted dose curve at least 0.9, where 1 is the maximum; inactive means score below 0.9.

The compounds below were run on TIMP metallopeptidase inhibitor 2 (TIMP2), TIMP2 (gene 7077) (assay: BSK_KF3CT_TIMP2: BioMAP Diversity Plus: KF3CT Assay for TIMP metallopeptidase inhibitor 2 (TIMP2) Biomarker Activity (AID 2283071)). Details: primary human keratinocytes with fibroblasts; actives raise or lower the signal.
Experimental: BSK_KF3CT is a cell-based, multiplexed-readout assay that uses keratinocytes and foreskin fibroblasts, a human skin primary cell co-culture, with measurements taken at 24 hours after chemical dosing in a 96-well plate.BSK_KF3CT_TIMP2 is an assay component measured in the BSK_KF3CT assay. It measures TIMP-2 antibody related to regulation of gene expression using ELISA technology.Data from the assay component BSK_KF3CT_TIMP2 was analyzed into 1 assay endpoint. This assay endpoint, BSK_KF3CT_TIMP2, was analyzed with bidirectional fitting relative to DMSO as the negative control and baseline of activity. Using a type of binding reporter, gain or loss-of-signal activity can be used to understand changes in the signaling as they relate to the gene TIMP2. Furthermore, this assay endpoint can be referred to as a primary readout, because this assay has produced multiple assay endpoints where this one serves a signaling function. To generalize the intended target to other relatable targets, this assay endpoint is annotated to the protease inhibitor intended target family, where the subfamily is metalloproteinase inhibitor.
The levels of cell surface (or secreted, indicated by the prefix "s") biomarker endpoints were measured by ELISA. Overt cytotoxicity to cells in confluent adherent cultures (all systems other than the BT system) was assessed by measuring total protein levels using sulforhodamine B (SRB) staining in parallel cultures at the time of biomarker measurements, indicated as SRB endpoints. For proliferation assays for adherent cell types, individual cell types are cultured at sub-confluence and relative cell numbers quantified by SRB staining at time points optimized for each system (48 h: 3C and CASM3C systems; 72 h: BT and HDF3CGF systems; 96 h: SAg system). SRB was performed by staining cells with 0.1% SRB after fixation with 10% TCA and reading wells at 560 nm.Viability and proliferation of PBMC (T cells) was quantified by Alamar Blue reduction for the SAg and BT systems. For PBMC viability (referred to as PBMC Cytotoxicity within the assay endpoint names), cells were plated (75,000/well in a 96-well plate) and then chemical samples added for 1 h before addition of activators, SEB and TSST-1 (20 ng/mL final concentration each). Cells were incubated for 90 h. Then, Alamar Blue (20 uL/well) (Invitrogen, Cat DAL1100) was added for 6 h, and the plates were read with a fluorescence microplate reader at 546/580 nm (excitation/emission). For PBMC proliferation, cells were plated and activated as above but incubated for only 16 h prior to addition of Alamar Blue. Plates were read after 6 h.

Compound | outcome | AC50
NC(=O)C(F)(F)C(F)(F)F | inactive | 
c1cc2c3c(cccc3c1)CC2 | inactive | 
Cc1ccc([N+](=O)[O-])cc1C | inactive | 
O=S(=O)(F)C(F)(F)C(F)(F)C(F)(F)C(F)(F)C(F)(F)C(F)(F)C(F)(F)C(F)(F)F | inactive | 
Nc1ccc(Cl)cc1 | inactive | 
CCC1(c2ccccc2)C(=O)N=C(O)NC1=O (stereo not given) | inactive | 
c1nc[nH]n1 | inactive | 
CC(C)(C)OOC(C)(C)C | inactive | 
c1ccc2c(c1)Nc1ccccc1S2 |  | 27.3 µM (active)
C=CC(=O)OCC(F)(F)C(F)F | inactive | 
c1ccc(OP(Oc2ccccc2)Oc2ccccc2)cc1 | inactive | 
COP(=O)(CCC(=O)NCO)OC | inactive | 
CC(Cl)CN(C)C (stereo not given) | inactive | 
O=C(O)C(F)(F)OC(F)(F)C(F)(F)OC(F)(F)F | inactive | 
O=C(O)C(Cl)Cl | inactive | 
[N-]=[N+]=[N-] | inactive | 
CCCCCCCc1ccc(O)cc1 |  | 32.2 µM (active)
COP(N)(=S)OC | inactive | 
O=C(O)C(F)(F)OC(F)(F)C(F)(F)OC(F)(F)C(=O)O | inactive | 
CCOP(=S)(NC(C)C)Oc1ccccc1C(=O)OC(C)C (stereo not given) | inactive | 

Compound | outcome | AC50
O=c1ssc(Cl)c1Cl |  | 2.71 µM (active)
O=C(O)C1C(C(=O)O)C2(Cl)C(Cl)=C(Cl)C1(Cl)C2(Cl)Cl (stereo not given) | inactive | 
COCCOCCO |  | 0.148 µM (active)
OCC1CO1 (stereo not given) | inactive | 
COP(=O)(O)OC | inactive | 
CCOP(=S)(OCC)SCS(=O)(=O)CC | inactive | 
Cc1c([N+](=O)[O-])cc2c(c1[N+](=O)[O-])C(C)(C)CC2(C)C | inactive | 
ClC(Cl)(Cl)c1ccccc1 | inactive | 
CCCN(CCC)c1c([N+](=O)[O-])cc(C(C)C)cc1[N+](=O)[O-] | inactive | 
COC(=O)C(F)(F)C(F)(F)OC(F)(C(F)(F)F)C(F)(F)OC(F)=C(F)F (stereo not given) | inactive | 
O=[N+]([O-])c1ccccc1 | inactive | 
CSC(C)(C)C=NO | inactive | 
CCOc1ccc(C(C)(C)COCc2cccc(Oc3ccccc3)c2)cc1 | inactive | 
CCCCC(CC)COP(=O)(Oc1ccccc1)Oc1ccccc1 (stereo not given) |  | 6.54 µM (active)
O=C(O)C(F)(F)C(F)(F)C(=O)O | inactive | 
CCOS(=O)(=O)OCC | inactive | 
N#Cc1cc([N+](=O)[O-])ccc1N | inactive | 
CCCCN(CCCC)N=O | inactive | 
CN(C)C(=O)Cl | inactive | 
Nc1ccc2ccccc2c1 | inactive | 
